In all, about 310,000 compounds went through this assay and about 11,000 (3.5%) were called active. About 8% were inconclusive and are not listed. Calls follow the shape of the dose curve; as a rule, active = well fitted inhibition curve with a large enough effect; inconclusive = small, poorly fitted or top-dose-only effect, or effect the other way; inactive = flat fitted curve, though single readings scatter. The list comes from a sample in which actives are over-represented; it also holds similar structures and randomly drawn compounds. Where a call stands in place of a potency, no number is given.
Test: VP16 counterscreen qHTS for inhibitors of ROR gamma transcriptional activity;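 also: Gal4-VP16 expression switched on by copper sulfate through the metallothionein promoter; nearly all actives have a fitted effect of over 50% in size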
Conditions: Drosophila S2 Gal4-VP16 UAS-luciferase, luminescence, 20 h; series mostly up to 53.6 µM
Potency is read from the fitted curve at half-maximal effect.

SMILES	Potency
CCOc1ccc(/C=N/NC(N)=S)cc1	10 µM (active)
CC(=O)N(CCCN(C)C)c1nc2ccc(C)cc2s1	inactive
CCOC(=O)N1CCN(C(c2cccnc2)c2ccc3cccnc3c2O)CC1 (configuration not stated)	6.31 µM (active)
COc1cc2c(cc1OC)CN(CC(=O)Nc1ccc(F)cc1)CC2	inactive
O=C(Nc1ccccc1)c1nnsc1S(=O)(=O)c1ccc(Cl)cc1	11.2 µM (active)
O=C(CCCn1c(=O)[nH]c2cc(Cl)ccc2c1=O)NCCN1CCN(c2ccccc2)CC1	inactive
Cc1ccc(-c2cc(C(=O)N/N=C/C=C/c3ccco3)c3ccccc3n2)cc1C	4.47 µM (active)
COc1cc(C(=O)NCC2(c3ccccc3)CCCC2)ccc1OC(C)C	inactive
COc1ccc(NC(=O)CCCC(=O)c2ccccc2)cc1	inactive
COc1ccc(OCc2cc(C(=O)NCC3(C)COC3)no2)c(Cl)c1	inactive
COCCN(CCOC)S(=O)(=O)c1ccc(/C(O)=C(\C#N)c2nc3ccccc3[nH]2)cc1	inactive
CCOc1ccc(N(CC)S(=O)(=O)c2cccc3nsnc23)cc1	inactive
Cc1cc(C)nc(-n2nc(C)cc2NC(=O)c2ccc(F)cc2F)n1	3.16 µM (active)
COc1ccc(-n2c(-c3ccc(OC)c(OC)c3)n[nH]c2=S)cc1	inactive
S=C(Nc1ccc(Cl)cc1Cl)N1CCCC1	inactive
CCCn1c(C(C)Nc2nc(-c3ccc(C)cc3)cs2)nc2cc(Cl)c(N3CCCCC3)cc21 (configuration not stated)	inactive
Cc1cc2occ(CC(=O)NNC(=O)c3ccccc3F)c2cc1C	inactive
CCN(CC)CCCNC(=O)COc1ccc2oc3c(c2c1)CCCC3	inactive
COc1ccc(-c2cc(C(F)(F)F)nc(S(C)(=O)=O)n2)cc1OC	5.62 µM (active)
COc1cc(OC)c(OC)cc1/C=N/Nc1ncnc2c1[nH]c1ccc(C)cc12	inactive
Cc1nn(C)c(Cl)c1CN1CCC(Oc2ccc(C(=O)N3CCCC3)cc2)CC1	inactive
CC(=O)c1ccc2c(c1)OCCOCCOc1ccc(C(C)=O)cc1OCCOCCO2	inactive
CC(=O)Nc1cccc([N+](=O)[O-])c1	inactive

SMILES	Potency
O=C(OC1CCOC1=O)c1ccc(-c2nc3ccccc3s2)s1 (configuration not stated)	1 µM (active)
O=[N+]([O-])c1ccc(O)c(/C=N/Nc2ccccc2[N+](=O)[O-])c1	inactive
COc1cc(C(=O)N2CCN(C3CCC(C)CC3)CC2)cc(OC)c1OC (configuration not stated)	inactive
CN(c1ccccc1)S(=O)(=O)c1ccc(NC(=O)COc2ccccc2)cc1	inactive
CCCCC1S/C(=N/N=C/c2cccs2)NC1=O (configuration not stated)	0.316 µM (active)
CC(CC(=O)N1CCN(c2ccccc2)CC1)S(=O)(=O)c1ccc2c(c1)NC(=O)CS2 (configuration not stated)	inactive
Cc1cc2oc(=O)cc(CN(C)Cc3ccc(OC(F)F)cc3)c2cc1Cl	inactive
Cc1cccc(NC(=O)Nc2nnc(-c3ccccc3)o2)c1	inactive
CCOC(=O)/C(C#N)=C/c1ccc(N2CCCCC2)cc1	inactive
NS(=O)(=O)c1ccc2nc(NC(=O)CS(=O)(=O)c3ccc(F)cc3)sc2c1	inactive
CCC(=O)Nc1nc2ccccc2n1Cc1ccccc1C	inactive
CC1CCN(C(=O)c2ccccc2NC(=O)Cc2ccccc2)CC1	inactive
COc1ccccc1-n1c(SCC(=O)Nc2cccc(C(=O)O)c2)nnc1-c1ccccc1O	inactive
Cc1c(C(=O)N/N=C/c2ccccc2)[nH]c2c([N+](=O)[O-])cccc12	inactive
CC(=O)c1ccc(NC(=O)c2ccc(-n3cncn3)c([N+](=O)[O-])c2)cc1	inactive
O=C(NNc1cc(Cl)ccc1Cl)c1cccnc1Cl	inactive
COc1ccc(C(C)NC(=O)C23CC4CC(CC(C4)C2)C3)cc1 (configuration not stated)	inactive
Fc1ccc(/C=N/Nc2nc(-c3cccnc3)nc3ccccc23)cc1	inactive
CCn1c(-c2ccncc2)n[nH]c1=S	11.2 µM (active)
CCOCCCN1C(=O)C2C(C(=O)Nc3ccc(OCC)cc3)C3C=CC2(O3)C1C(=O)NC1CCCCC1 (configuration not stated)	inactive
O=C(c1ccco1)N1CCN(C(=O)c2cc(-c3ccccc3F)no2)CC1	inactive
CCC1=Nc2cc(C(=O)NCCN3CCCC3)ccc2Sc2ccc(C)cc21	inactive
CCN(CC)S(=O)(=O)c1ccc(C(=O)N2CCN(C3=NS(=O)(=O)c4ccccc43)CC2)cc1	inactive

SMILES	Potency
COC1=C(N2CCOCC2)C(=O)c2ccccc2C1=O	inactive
COc1ccccc1NC(=O)CN(c1ccccc1OC)S(=O)(=O)c1ccccc1	inactive
COc1cccc(CN(C)CC(O)COC(c2ccccc2)c2ccccc2C)c1 (configuration not stated)	inactive
O=C1c2ccccc2C(=O)N1CCOc1ccc(F)cc1	inactive
NC(=O)C(=O)N/N=C/c1ccc([N+](=O)[O-])o1	11.2 µM (active)
CC1=NN(C(=O)c2ccccc2Br)C(O)(c2cccnc2)C1 (configuration not stated)	12.6 µM (active)
Cc1nnc2n1N=C(c1ccccc1)CS2	inactive
C#CC(C)(C)NC(=O)c1cnc(-c2ccccc2)nc1-c1ccccc1	inactive
O=C(NC1CCCCC1)c1ccc2c(=O)n(CC3CCCO3)c(=O)[nH]c2c1 (configuration not stated)	inactive
COc1ccc(NC(=O)c2nc(-n3nc(C)cc3C)ccc2Cl)cc1Cl	inactive
Nc1nc(CC(=O)CSc2ccc(Cl)cc2)nc(Nc2ccc(F)cc2)n1	12.6 µM (active)
COc1ccccc1-c1nc(SC)n[nH]1	inactive
CCOc1ccc2nc(Nc3nc4ccc(NC(C)=O)cc4s3)sc2c1	7.08 µM (active)
COC(=O)c1ccc2c(C(C)(C)O)c(C(C)(C)O)[nH]c2c1	inactive
Cc1noc(C)c1-c1ccc2ncnc(NCc3ccc4[nH]ccc4c3)c2c1	inactive
CC1=C(C(=O)OCC2CCCCC2)C(c2ccc(F)cc2)NC(=O)N1 (configuration not stated)	inactive
CCCC(=O)Nc1cccc(NC(=S)NC(=O)C(C)Oc2ccc(Cl)cc2Cl)c1 (configuration not stated)	2.82 µM (active)
CC(=O)N1c2ccc(S(=O)(=O)N3CCC(C(=O)NC4CCCC(C)C4C)CC3)cc2CC1C (configuration not stated)	inactive
CCN(CC)CCCNC(=O)c1cc2c(=O)[nH]c3ccc(C)cc3c2s1	inactive
Cc1cc(C)c(NC(=O)CN2CCCCCC2)c(C)c1	inactive
Cc1ccc2oc(C(=O)N3CCN(C)C[C@@H]3C(C)C)c(C)c2c1	inactive
CCC(=O)N(CCc1ccccc1)Cc1cc2cc(C)ccc2[nH]c1=O	inactive
C/C(=N\OCC(=O)O)c1ccc(Cl)cc1	inactive

SMILES	Potency
Cc1cc(Nc2ccc(Cl)cc2)nc(N2CCOCC2)n1	inactive
COC(=O)c1cc(S(=O)(=O)NCC2CCN(Cc3ccc(Cl)cc3)CC2)cn1C	inactive
COc1ccccc1Oc1ccc(S(=O)(=O)Nc2cccnc2)cc1	17.8 µM (active)
O=C(N/N=C/c1c[nH]c2ccccc12)c1ccccc1O	6.31 µM (active)
CCOc1ccc2nc(NC(=O)CSc3nc4c(c(=O)n(C)c(=O)n4C)n3CC)sc2c1	inactive
CCN1C(=S)N[C@@H](CCc2ccccc2)[C@H](C(=O)OC)[C@H]1C	inactive
CCOc1ccc2[nH]c(=O)c(CN(CCCO)S(=O)(=O)c3ccc(F)cc3)cc2c1	inactive
COc1ccccc1OCCCC(=O)Nc1ccc2c(c1)OCCO2	inactive
CC(C)NC(=O)COCc1cc(-c2ccc3c(c2)OCO3)on1	inactive
O=C(NC(Nc1nc2ccc([N+](=O)[O-])cc2s1)(C(F)(F)F)C(F)(F)F)c1ccccc1	2.82 µM (active)
Cc1ccc(CNC(=O)c2c(-c3ccccc3)noc2C)cc1	inactive
Cc1ccc(CS(=O)(=O)c2ncc(Cl)c(C(=O)Nc3nnc(C)s3)n2)cc1	6.31 µM (active)
CN(C)C(=O)CCC(=O)N1CCCCC1C(=O)Nc1ccc(Oc2ccccc2F)cc1 (configuration not stated)	inactive
CCN1CCN(C2CCCCC2NS(=O)(=O)c2ccc(Cl)cc2)CC1 (configuration not stated)	inactive
Cc1ccc(S(=O)(=O)NC(=O)c2cccc(C)c2)cc1	inactive
CC1CC(C)CN(S(=O)(=O)c2cccc3nonc23)C1 (configuration not stated)	inactive
Cn1c2ccccc2c(=O)c2c(=O)n(Cc3ccco3)c(COc3ccccc3)nc21	17.8 µM (active)
N#CCSc1nc(-c2ccccc2)nc2ccc(F)cc12	inactive
COc1ccccc1CN1CCNC(=O)C1CC(=O)N(C)CC1CCOCC1 (configuration not stated)	inactive
Cc1cc(Cl)c2oc(C(=O)NC(C)c3ccncn3)c(C)c2c1 (configuration not stated)	inactive
CCN(CC)CCn1cnc2c1c(=O)[nH]c(=O)n2Cc1ccccc1	inactive
CCOC(=O)C1=C(O)CSC1=Nc1cccc(Cl)c1	inactive
O=C(CCC1CCN(C(=O)c2cccc(Cl)c2F)CC1)Nc1ccccc1	inactive

SMILES	Potency
COc1ccc(Cl)cc1C(=O)NNC(=S)NC1CCCC1	inactive
CCCCNC(=O)c1cn(CC)c2cc(N3CCN(C(=O)c4ccco4)CC3)c(F)cc2c1=O	inactive
CCOC(=O)c1sc(NC(=O)c2cc(S(=O)(=O)N3CCOCC3)ccc2C)nc1C	inactive
Cc1ccc(S(=O)(=O)Nc2nc(C)cc(N/N=C/c3ccc(O)cc3)n2)cc1	inactive
O=S(=O)(NCc1ccco1)c1cnc(Cl)c(Cl)c1	inactive
NC(=O)c1cc(S(=O)(=O)N2CCCC2)ccc1OCc1ccc(F)cc1	inactive
C=C(C)COc1ccc(-c2n[nH]c(C)c2-c2ccccc2OC)c(O)c1	14.1 µM (active)
O=C(NC1CC1)C(Cc1ccccc1)NS(=O)(=O)c1ccccc1F (configuration not stated)	inactive
CCN1/C(=C/C(=S)Nc2ccccc2)Sc2ccccc21	12.6 µM (active)
O=C(NCC(=O)N1CCN(c2ncc(C(F)(F)F)cc2Cl)CC1)c1ccc(Br)o1	inactive
Cc1ccc(-c2csc(NC3OC(=O)c4ccccc43)n2)cc1 (configuration not stated)	inactive
CCN(CC)CCN(C(=O)c1ccc(S(=O)(=O)N2CCOCC2)cc1)c1nc2cc3c(cc2s1)OCCO3	inactive
CSCC[C@H](NC(=O)N1CCn2c1nc1ccccc12)C(=O)NC1CCCCC1	inactive
C[C@H](C(=O)CC(=O)OC(C)(C)C)[C@H](O)c1ccc(C(F)(F)F)cc1	inactive
COc1cccc(N(CC(=O)NCCSc2ccccn2)S(C)(=O)=O)c1	inactive
O=C(Oc1cccc(C(=S)N2CCOCC2)c1)c1cccc(Cl)c1	inactive
Clc1ccc(CN2CCN(/N=C/c3cccnc3)CC2)cc1	inactive
COc1ccccc1CN(C)C(=O)c1cc2ccccc2o1	inactive
Cc1cc(-c2n[nH]c(=S)n2/N=C/c2ccco2)n[nH]1	inactive
CCOC(=O)C1CCN(C(=O)COc2cccc3ccccc23)CC1	inactive

Reference: PubChem BioAssay AID2546 (National Center for Advancing Translational Sciences (NCATS), 2010)
